High-throughput results: PubChem, National Center for Advancing Translational Sciences (NCATS)
HTT-AS promoter = Primary qHTS for Identification of Small Molecule Activators of Huntingtin-Antisense Promoter Activity | AID 1508624, 2021 | 0.24% of 48,000 active | HEK293 HTT-AS promoter firefly luciferase reporter, 24 h; response scale: percent change from vehicle, -100% = no light | Potency, µM (titrated, usually from 57.5 µM), most hits filed as activators; also: nearly all actives have a fitted effect of over 55% in size
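HEK293 Fluc reporter, 2,500 cells/well, 24 h pre-culture; cpds up to 57.5 uM final, 24 h 37 degrees C; Dual-Glo, 10 min RT; normalized vehicle = 0%, zero RLU = -100%.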
NTMT1 inhibitor = Primary qHTS for Inhibitors of N-terminal methyltransferase 1 (NTMT1): MTaseGlo Assay; NTMT1 MTase-Glo SAH luminescence, purified enzyme; 2.5% of 59,000 active; Potency, µM (highest dose often 114 µM), hits mostly inhibitors; N-terminal Xaa-Pro-Lys N-methyltransferase 1 (Homo sapiens), Q9BV86; also: nearly all actives have a fitted effect of over 65% in size
HTT promoter inh = Primary qHTS for Identification of Small Molecule Inhibitors of Huntingtin Promoter Activity. AID 1508623, 2021. 0.93% of 48,000 active. HEK293 HTT promoter firefly luciferase reporter, 24 h. Potency, µM (series often up to 57.5 µM), actives largely listed as inhibitors; also: nearly all actives have a fitted effect of over 50% in size
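HEK293 luciferase promoter-reporter cells (2,500/well) plated 24 h, then compounds added at up to 57.5 uM final for 24 h at 37 °C. Firefly luminescence by Dual-Glo, normalized to vehicle (0%) and zero RLU (-100%).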
FH mod = Identification of activators of human fumarate hydratase by quantitative high-throughput screening; FH coupled MDH/diaphorase resazurin fluorescence, 15 min; Potency, µM (top dose mostly 79.9 µM), hits mostly inhibitors; 0.22% of 54,000 active; AID 1347055, 2019; also: the screen sought activators but most active calls are inhibition curves; nearly all actives have a fitted effect of over 45% in size
Target sequence (P07954 whole entry, looked up): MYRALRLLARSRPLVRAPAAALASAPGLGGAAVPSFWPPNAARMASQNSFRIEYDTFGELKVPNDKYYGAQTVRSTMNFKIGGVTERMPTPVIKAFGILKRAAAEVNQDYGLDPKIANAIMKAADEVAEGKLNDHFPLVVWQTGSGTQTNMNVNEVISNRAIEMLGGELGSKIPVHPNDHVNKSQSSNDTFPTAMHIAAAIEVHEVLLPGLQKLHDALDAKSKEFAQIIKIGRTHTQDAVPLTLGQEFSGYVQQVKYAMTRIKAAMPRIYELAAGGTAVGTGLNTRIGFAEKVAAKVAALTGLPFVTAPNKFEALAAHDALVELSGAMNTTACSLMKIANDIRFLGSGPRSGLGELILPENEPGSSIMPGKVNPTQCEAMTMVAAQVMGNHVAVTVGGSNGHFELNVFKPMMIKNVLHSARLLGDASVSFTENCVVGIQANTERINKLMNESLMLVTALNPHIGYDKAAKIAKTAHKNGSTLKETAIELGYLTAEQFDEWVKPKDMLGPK
GALK inh = qHTS Assay for Inhibitors of Human Galactokinase (GALK): NCGC Sytravon Library Screen; P51570; recombinant GALK, Kinase-Glo ATP luminescence, 1 h; Potency, µM (doses to about 57.5 µM), actives largely listed as inhibitors; 44,000 tested, under 10 active
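5 nM GALK; 35 uM ATP; 100 uM D-galactose; 20 mM HEPES pH 8.0, 5 mM MgCl2, 60 mM NaCl, 1 mM DTT, 0.01% BSA; 1 h RT; Kinase-Glo Plus luminescence.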
Of the large screens only hits and unclear results are named; the others gave an inactive call; ! = repeats disagree. Hits are enriched below; roughly 2.5% of the tested compounds scored in any of these assays. Calls follow the shape of the dose curve; as a rule, active = well fitted curve in the direction sought with a large enough effect; inconclusive = small, poorly fitted or top-dose-only effect, or another doubt; inactive = no such curve, though single readings can be large; an effect the other way counts as inactive or inconclusive.

Cc1ccc(-c2nc(NC(=O)CSc3cc(C)c4ccccc4n3)ns2)cc1	NTMT1 inhibitor 39.8µM
Fc1ccc(-c2csc3ncnc(NCc4ccc5c(c4)OCO5)c23)cc1	none (no result: HTT-AS promoter, HTT promoter inh, FH mod, GALK inh)
COc1cc(C(=O)Nc2ccccc2OCc2cc(=O)n3cc(C)sc3n2)cc(OC)c1OC	NTMT1 inhibitor 89.1µM
COc1cc2ncnc(Nc3cccc(O)c3)c2cc1OC	none (no result: HTT-AS promoter, HTT promoter inh, GALK inh)
O=C1CCCC2=C1C(c1c(Cl)cccc1Cl)N=C(Nc1nc3ccccc3o1)N2 (stereo unspecified)	none (no result: HTT-AS promoter, HTT promoter inh, FH mod, GALK inh)
COc1cc2ncnc(Nc3cccc(Br)c3)c2cc1OC	NTMT1 inhibitor 15.8µM (no result: GALK inh)
Cc1ccc(-n2ncc3c(Nc4cccc(Cl)c4)ncnc32)c(C)c1	FH mod inconclusive
CCOC(=O)N1CCN(C(=O)Cn2sc3nc(C)cc(C)c3c2=O)CC1	NTMT1 inhibitor 3.16µM (no result: HTT-AS promoter, HTT promoter inh, GALK inh)
COc1cccc(CN(C)c2ccc([S+](=O)([O-])Nc3nccs3)cc2)c1O	none (no result: HTT-AS promoter, HTT promoter inh, FH mod, GALK inh)
Nc1ncnc(Nc2ccc(OCc3ccccc3)c(Cl)c2)c1/C=N/OCCN1CCOCC1	FH mod inconclusive (no result: HTT-AS promoter, HTT promoter inh, GALK inh)
CCOC(=O)c1cnc2ccc(OC)cc2c1NCCc1ccccc1	HTT promoter inh 32µM
O=C(Nc1nc(-c2ccccc2)cs1)c1ccncc1NS(=O)(=O)c1cccc2cccnc12	NTMT1 inhibitor 50.1µM (no result: HTT-AS promoter, HTT promoter inh, FH mod, GALK inh)
Cc1ccc(C)c(N2CCN(C(=O)C3CCN(C(=O)c4cc5sccc5n4C)CC3)CC2)c1	HTT promoter inh inconclusive
CC(C)c1ccccc1-c1nc2c(c(NCc3ccc(-c4cccnc4)cc3)n1)CNC2	none (no result: HTT-AS promoter, HTT promoter inh, FH mod, GALK inh)
CN[C@H]1CC[C@@H](c2ccc(Cl)c(Cl)c2)c2ccccc21	NTMT1 inhibitor 28.2µM!, HTT promoter inh inconclusive, FH mod inconclusive (no result: GALK inh)
O=C(Nc1cccc(C(=O)Nc2ccc(S(=O)(=O)O)c3cc(S(=O)(=O)O)cc(S(=O)(=O)O)c23)c1)Nc1cccc(C(=O)Nc2ccc(S(=O)(=O)O)c3cc(S(=O)(=O)O)cc(S(=O)(=O)O)c23)c1	FH mod 28.2µM (no result: HTT-AS promoter, NTMT1 inhibitor, HTT promoter inh, GALK inh)
NC(=O)C1CCN(c2ncnc3c2cnn3-c2cccc(Cl)c2)CC1	HTT promoter inh 4.5µM
COc1ccc(-c2ccc(=O)n(CC(=O)NCCc3ccccc3)n2)cc1OC	none (no result: HTT-AS promoter, HTT promoter inh, FH mod, GALK inh)
CC(O)(C#Cc1ccc2c(c1)N(c1nc(N)ncc1Cl)CC2)c1nccs1 (stereo unspecified)	NTMT1 inhibitor 35µM, HTT promoter inh inconclusive (no result: GALK inh)
CCOC(=O)C1CCN(C(=O)Cn2c(=O)cc(C)c3c(C)nn(C)c32)CC1	HTT promoter inh inconclusive
COc1ccc(C)cc1NC(=O)NCc1cccn1Cc1ccccc1	NTMT1 inhibitor 89.1µM
CCCCCCCCCCCCCC[N+](C)(C)Cc1ccccc1	NTMT1 inhibitor 50µM, HTT promoter inh inconclusive (no result: GALK inh)
Cc1cccc(N2CCN(C(=O)C3CCN(C(=O)c4cc5sccc5n4C)CC3)CC2C)c1 (stereo unspecified)	HTT promoter inh 22µM
O=C1NC(=O)/C(=C/c2ccc3nccc(-c4ccncc4)c3c2)S1	NTMT1 inhibitor inconclusive, FH mod 32µM (no result: HTT-AS promoter, HTT promoter inh, GALK inh)
Cc1ccc(S(=O)(=O)Nc2cnccc2C(=O)Nc2nc(-c3ccc(Oc4ccccc4)cc3)cs2)cc1	NTMT1 inhibitor 44.7µM (no result: HTT-AS promoter, HTT promoter inh, FH mod, GALK inh)
COc1cc(-c2cc3n(C)c(C)c(CCC(=O)NC4CCCCC4)c(=O)n3n2)cc(OC)c1OC	none
Cc1c[nH]c2nc(Nc3ccc(N4CCN(C)CC4)c(F)c3)nc(-c3cccc(CC#N)c3)c12	NTMT1 inhibitor 25µM (no result: HTT-AS promoter, HTT promoter inh, FH mod, GALK inh)
CN(C)CCN(C)C(=O)c1ccc(NC(=O)Nc2ccc(-c3nc(N4CCOCC4)c4ccn(CC(F)(F)F)c4n3)cc2)cc1	NTMT1 inhibitor 22.4µM!, HTT promoter inh inconclusive (no result: GALK inh)
CC(C)c1ccccc1-c1ncc(F)c(NC(C)(C)c2ccc(-c3cccnc3)cc2)n1	none (no result: HTT-AS promoter, HTT promoter inh, FH mod, GALK inh)
COC(=O)C(NC(=O)CCc1c(C)nc2cc(-c3cccc(F)c3)nn2c1C)C(C)C (stereo unspecified)	HTT promoter inh 11.2µM
CCCCCCCCCCCCCCCC[N+](C)(C)CC	NTMT1 inhibitor 25µM, HTT promoter inh inconclusive (no result: GALK inh)
CCCCC/C(C=O)=C\c1ccccc1	none (no result: GALK inh)
CCOC(=O)c1[nH]c2c(c1C)C(=S)CC(c1ccco1)C2 (stereo unspecified)	NTMT1 inhibitor 39.8µM (no result: HTT-AS promoter, HTT promoter inh, FH mod, GALK inh)
O=C(Nc1cccc(C(F)(F)F)c1)c1cccs1	none (no result: HTT-AS promoter, HTT promoter inh, FH mod, GALK inh)
